Consider two compounds from PubChem BioAssay (EPA / NIEHS).

Molecules are shown by their SMILES. Calls of active or inactive are those of the source. The calls were made as follows: active = hit-call score of the fitted dose curve at least 0.9, where 1 is the maximum; inactive = score below 0.9.

Read-out in experiment [1]: Interleukin-8 (IL8), CXCL8 (gene 3576)
In words: BSK_3C_IL8: BioMAP Diversity Plus: 3C Assay for Interleukin-8 (IL8) Biomarker Activity (AID 2283020). The conditions noted are these: primary human endothelial cells (HUVEC); actives raise or lower the signal. The method, boiled down: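 Primary human umbilical vein endothelial cells (3C system) were exposed to test chemical for 24 h, then IL-8 was quantified by ELISA. Responses were fitted bidirectionally against DMSO vehicle as baseline.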

Read-out in experiment [2]: Monokine induced gamma interferon (MIG), CXCL9 (gene 4283)
Kind of experiment: BSK_3C_MIG: BioMAP Diversity Plus: 3C Assay for Monokine induced gamma interferon (MIG) Biomarker Activity (AID 2283021). The settings on record: primary human endothelial cells (HUVEC); actives raise or lower the signal. The method, boiled down: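 Primary human umbilical vein endothelial cells in the 3C system were exposed to chemical for 24 h, after which MIG was quantified by ELISA. Activity was fitted bidirectionally against DMSO as negative control and baseline.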

Experiment [3] in a line: BSK_3C_SRB: Viability Assessment in the BioMAP Diversity Plus: 3C Assay (AID 2283023).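 Also: fitted both ways against DMSO so a hit may be signal rise or drop.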 The conditions noted are these: primary human endothelial cells (HUVEC). The method, boiled down: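 Primary human umbilical vein endothelial cells in the 3C system were read 24 h after compound dosing. Total protein was stained with 0.1% sulforhodamine B after 10% TCA fixation and read at 560 nm, with bidirectional fitting against DMSO as baseline.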

Read-out in experiment [4]: Matrix Metallopeptidase 1 (MMP1), MMP1 (gene 4312)
Kind of experiment: BSK_BE3C_MMP1: BioMAP Diversity Plus: BE3C Assay for Matrix Metallopeptidase 1 (MMP1) Biomarker Activity (AID 2283024). The conditions noted are these: primary human bronchial epithelial cells; actives raise or lower the signal. The method, boiled down:
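Primary human bronchial epithelial cells were dosed with test chemicals, and MMP1 levels were measured by ELISA 24 h later. Data were fitted bidirectionally against DMSO as the negative control and activity baseline.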

Experiment [5] can be described thus: BSK_3C_Vis: BioMAP Diversity Plus: 3C Assay for Morphology Visualization (AID 2283025).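 Also: fitted both ways so gain or loss versus DMSO counts.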 The settings on record: primary human endothelial cells (HUVEC). The method, boiled down: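 Human umbilical vein endothelial cells in the 3C system were imaged by light microscopy 24 h after chemical dosing to record cell morphology. Activity was fitted bidirectionally against DMSO as negative control and baseline; the endpoint serves as a background control.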

Read-out in experiment [6]: Pselectin, SELP (gene 6403)
In words: BSK_4H_Pselectin: BioMAP Diversity Plus: 4H Assay for Pselectin Biomarker Activity (AID 2283026). The settings on record: primary human endothelial cells (HUVEC); actives raise or lower the signal. The method, boiled down:
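Primary human umbilical vein endothelial cells were exposed to test chemical for 24 h, then cell-surface P-selectin was quantified by ELISA. Activity was fitted bidirectionally against DMSO as negative control and baseline.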

A short description of experiment [7]: BSK_4H_SRB: Viability Assessment in the BioMAP Diversity Plus: 4H Assay (AID 2283027).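 Also: cells exposed to compound for 24 h before staining.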 The conditions noted are these: primary human endothelial cells (HUVEC). The method, boiled down:
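Absorbance at 560 nm of SRB-stained total protein served as the viability read-out in confluent primary human umbilical vein endothelium 24 h after chemical treatment. Curves were fitted bidirectionally against DMSO as negative control.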

A short description of experiment [8]: BSK_BE3C_SRB: Viability Assessment in the BioMAP Diversity Plus: BE3C Assay (AID 2283028). The conditions noted are these: primary human bronchial epithelial cells. The method, boiled down:
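Human primary bronchial epithelial cells were exposed to test chemicals for 24 h. Total protein in parallel cultures was then measured by staining with 0.1% sulforhodamine B after 10% TCA fixation, with absorbance read at 560 nm. Activity was fitted bidirectionally against DMSO.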

Read-out in experiment [9]: Thrombomodulin, THBD (gene 7056)
In words: BSK_3C_Thrombomodulin: BioMAP Diversity Plus: 3C Assay for Thrombomodulin Biomarker Activity (AID 2283029). The settings on record: primary human endothelial cells (HUVEC); actives raise or lower the signal. The method, boiled down:
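Primary human umbilical vein endothelial cells (3C system) were exposed to chemical for 24 h, then thrombomodulin levels were measured by ELISA. Activity was fitted bidirectionally against the DMSO negative control as baseline.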

Read-out in experiment [10]: Urokinase-type plasminogen activator receptor (uPAR), PLAUR (gene 5329)
In words: BSK_4H_uPAR: BioMAP Diversity Plus: 4H Assay for Urokinase-type plasminogen activator receptor (uPAR) Biomarker Activity (AID 2283030). The conditions noted are these: primary human endothelial cells (HUVEC); actives raise or lower the signal. The method, boiled down:
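Primary human umbilical vein endothelial cells were exposed to chemical for 24 h before cell-surface uPAR was quantified by ELISA. Activity was fitted bidirectionally against the DMSO negative control baseline.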

Read-out in experiment [11]: Vascular endothelial growth factor receptor 2 (Homo sapiens) (UniProt P35968)
In words: BSK_4H_VEGFRII: BioMAP Diversity Plus: 4H Assay for Vascular endothelial growth factor receptor 2 (VEGFR2) Biomarker Activity (AID 2283031). The settings on record: primary human endothelial cells (HUVEC); actives raise or lower the signal. The method, boiled down: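 Primary human umbilical vein endothelial cells in the BioMAP 4H system were dosed with test chemical, and 24 h later VEGFRII was measured by ELISA. Activity was fitted bidirectionally against DMSO as negative control and baseline.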

Read-out in experiment [12]: Human Leukocyte Antigen - DR isotype (HLADR), HLA-DRA (gene 3122)
In words: BSK_BE3C_HLADR: BioMAP Diversity Plus: BE3C Assay for Human Leukocyte Antigen - DR isotype (HLADR) Biomarker Activity (AID 2283032). The settings on record: primary human bronchial epithelial cells; actives raise or lower the signal. The method, boiled down:
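Human primary bronchial epithelial cells in the BE3C system were exposed to chemicals for 24 h, after which HLA-DR levels were quantified by ELISA. Activity was fitted bidirectionally, gain or loss of signal, against DMSO as negative control and baseline.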

Read-out in experiment [13]: Vascular cell adhesion molecule 1 (VCAM1), VCAM1 (gene 7412)
In words: BSK_4H_VCAM1: BioMAP Diversity Plus: 4H Assay for Vascular cell adhesion molecule 1 (VCAM1) Biomarker Activity (AID 2283033).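 Also: cell-surface VCAM-1 protein measured by ELISA.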 The conditions noted are these: primary human endothelial cells (HUVEC); actives raise or lower the signal. The method, boiled down:
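Primary human umbilical vein endothelial cells were exposed to chemicals for 24 h, after which VCAM-1 was quantified by ELISA. Responses were fitted bidirectionally against DMSO as negative control and activity baseline.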

Read-out in experiment [14]: Interferon-gamma inducible Protein 10 (IP10), CXCL10 (gene 3627)
Kind of experiment: BSK_BE3C_IP10: BioMAP Diversity Plus: BE3C Assay for Interferon-gamma inducible Protein 10 (IP10) Biomarker Activity (AID 2283034). The settings on record: primary human bronchial epithelial cells; actives raise or lower the signal. The method, boiled down: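 Human primary bronchial epithelial cells were exposed to chemicals for 24 hours, after which IP-10 levels were measured by ELISA. Data were fitted bidirectionally against DMSO, which served as the negative control and activity baseline.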

Read-out in experiment [15]: Monokine induced gamma interferon (MIG), CXCL9 (gene 4283)
In words: BSK_BE3C_MIG: BioMAP Diversity Plus: BE3C Assay for Monokine induced gamma interferon (MIG) Biomarker Activity (AID 2283035).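 Also: MIG protein measured by ELISA in BE3C cultures after 24 h of dosing.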 The conditions noted are these: primary human bronchial epithelial cells; actives raise or lower the signal. The method, boiled down: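 MIG level was determined by ELISA after 24 h chemical treatment of primary human bronchial epithelial cells. Values were fitted bidirectionally with DMSO as the negative control and activity baseline.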

Read-out in experiment [16]: Transforming growth factor beta 1 (TGFb1), TGFB1 (gene 7040)
In words: BSK_BE3C_TGFb1: BioMAP Diversity Plus: BE3C Assay for Transforming growth factor beta 1 (TGFb1) Biomarker Activity (AID 2283036). The settings on record: primary human bronchial epithelial cells; actives raise or lower the signal. The method, boiled down: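 Human primary bronchial epithelial cells (BE3C system) were dosed with chemical and TGF-b1 levels measured by ELISA at 24 h. Activity was fitted bidirectionally relative to DMSO negative control as baseline.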

Read-out in experiment [17]: Plasminogen activator inhibitor-1 (PAI1), SERPINE1 (gene 5054)
Kind of experiment: BSK_BE3C_PAI1: BioMAP Diversity Plus: BE3C Assay for Plasminogen activator inhibitor-1 (PAI1) Biomarker Activity (AID 2283037). The settings on record: primary human bronchial epithelial cells; actives raise or lower the signal. The method, boiled down:
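Human primary bronchial epithelial cells were exposed to chemical for 24 h, then PAI-1 was quantified by ELISA. Activity was fitted bidirectionally relative to the DMSO negative control baseline.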

Read-out in experiment [18]: urokinase plasminogen activator (uPA), PLAU (gene 5328)
In words: BSK_BE3C_uPA: BioMAP Diversity Plus: BE3C Assay for urokinase plasminogen activator (uPA) Biomarker Activity (AID 2283038).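 Also: uPA protein level quantified by ELISA in cell cultures; uPA read one day after compound addition.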 The settings on record: primary human bronchial epithelial cells; actives raise or lower the signal. The method, boiled down: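 Human primary bronchial epithelial cells were exposed to chemical for 24 h, then uPA levels were measured by ELISA. Responses were fitted bidirectionally against DMSO as negative control and baseline. Parallel SRB staining of total protein gauged overt cytotoxicity.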

Read-out in experiment [19]: Urokinase-type plasminogen activator receptor (uPAR), PLAUR (gene 5329)
Kind of experiment: BSK_BE3C_uPAR: BioMAP Diversity Plus: BE3C Assay for Urokinase-type plasminogen activator receptor (uPAR) Biomarker Activity (AID 2283039).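 Also: cells exposed to compound for one day before measurement.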 The settings on record: primary human bronchial epithelial cells; actives raise or lower the signal. The method, boiled down:
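Primary human bronchial epithelial cells were dosed with chemical and harvested 24 h later; uPAR was quantified by ELISA. Activity was fitted bidirectionally against DMSO as negative control and baseline.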

As to `Nc1cc([N+](=O)[O-])cc(Cl)c1O`, the result in [1], in experiment [2], in [3], in [4], in experiment [5] and in experiment [6] was inactive. The result in [7], in experiment [8], in experiment [9], in experiment [10], in experiment [11] and in [12] was inactive. Also, the outcome in [13], in [15], in experiment [16], in [17], in [18] and in experiment [19] was inactive. The AC50 in experiment [14] is 3.97 µM (active).
In the case of `O=C=NCc1cccc(CN=C=O)c1`, the result in experiment [1], in experiment [2], in experiment [3], in experiment [4], in experiment [5] and in experiment [6] was inactive. The outcome in [7], in experiment [8], in [9], in experiment [10], in experiment [11] and in experiment [12] was inactive. Also, the outcome in experiment [13], in [14], in [15], in [16], in experiment [17] and in experiment [18] was inactive. The outcome in [19] was inactive.
